# Measured values from publication PMC4336329 (PLoS ONE, 2015).
# Among all 310,000 compounds or so, about 14,000 (4.5%) showed an effect of 50% or more. Effects have a minus sign here. The full list was thinned out, with strong results kept by preference.
# Target: human ether-à-go-go-related gene (hERG) potassium channel (human, UniProt Q12809)
# Assay: primary screen, population patch clamp on CHO cells stably expressing hERG; higher = less effect of the substance
# 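Further: peak tail current of the secondary pulse compared with the same well before compound.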
# Sequence of human ether-à-go-go-related gene (hERG) potassium channel (Q12809 whole entry, looked up): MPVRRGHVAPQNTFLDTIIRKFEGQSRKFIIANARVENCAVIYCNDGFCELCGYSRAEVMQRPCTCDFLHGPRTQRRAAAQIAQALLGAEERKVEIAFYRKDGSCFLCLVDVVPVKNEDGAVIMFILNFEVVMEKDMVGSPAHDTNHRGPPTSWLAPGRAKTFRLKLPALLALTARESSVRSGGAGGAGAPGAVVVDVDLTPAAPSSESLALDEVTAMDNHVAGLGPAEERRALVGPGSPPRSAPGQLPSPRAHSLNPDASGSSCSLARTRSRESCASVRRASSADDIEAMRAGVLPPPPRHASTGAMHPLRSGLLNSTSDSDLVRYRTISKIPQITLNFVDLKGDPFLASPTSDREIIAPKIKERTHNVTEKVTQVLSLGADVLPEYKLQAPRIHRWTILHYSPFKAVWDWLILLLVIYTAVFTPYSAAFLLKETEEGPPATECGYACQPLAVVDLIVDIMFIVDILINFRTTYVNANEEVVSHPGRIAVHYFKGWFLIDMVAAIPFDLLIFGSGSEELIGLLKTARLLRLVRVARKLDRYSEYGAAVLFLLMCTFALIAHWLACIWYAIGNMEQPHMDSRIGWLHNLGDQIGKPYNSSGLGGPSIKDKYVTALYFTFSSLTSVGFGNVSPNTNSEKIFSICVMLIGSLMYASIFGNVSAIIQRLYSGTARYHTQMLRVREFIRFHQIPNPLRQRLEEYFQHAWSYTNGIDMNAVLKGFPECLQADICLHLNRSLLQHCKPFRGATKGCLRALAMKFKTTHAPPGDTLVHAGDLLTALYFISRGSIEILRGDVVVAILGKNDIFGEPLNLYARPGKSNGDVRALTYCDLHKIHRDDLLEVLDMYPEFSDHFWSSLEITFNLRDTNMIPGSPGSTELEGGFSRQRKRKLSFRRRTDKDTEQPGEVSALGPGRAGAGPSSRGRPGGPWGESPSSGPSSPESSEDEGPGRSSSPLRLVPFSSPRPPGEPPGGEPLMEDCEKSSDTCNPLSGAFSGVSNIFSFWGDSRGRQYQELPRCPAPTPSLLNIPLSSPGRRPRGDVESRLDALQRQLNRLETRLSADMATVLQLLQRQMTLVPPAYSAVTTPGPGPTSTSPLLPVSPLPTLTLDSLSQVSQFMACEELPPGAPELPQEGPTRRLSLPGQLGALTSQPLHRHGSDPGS
row,SMILES,"hERG current change (%, negative = inhibition) at 10uM [%]"
1,O=C(CCC(=O)N1CCN(C(=O)c2ccco2)CC1)c1ccc(F)cc1,-66.7
2,COc1ccc(NC(=O)CN(C)CCOc2ccc(Cl)cc2)cc1OC.O=C(O)C(=O)O,-17.4
3,CCN(CC(=O)Nc1c(F)cccc1F)C(=O)CSCC(=O)Nc1ccc(OC)cc1,-3.35
4,CCN(Cc1cc2ccccc2[nH]c1=O)C(=O)C1CCCCC1,-13.3
5,CN(C)S(=O)(=O)N1CCC(C(=O)O)(c2ccccc2)CC1,18.7
6,Clc1ccc(OCCCn2cncn2)cc1Cl,-12.2
7,CCOCCCN(C(=O)Cn1nnc(-c2ccc(OC)c(OC)c2)n1)C(C(=O)NCC1CCCO1)c1ccc(F)cc1 (stereo not drawn),-12.8
8,Fc1ccc(-c2cn(-c3ccccc3)c3[n+]2CCS3)cc1.O.[Br-],-45.3
9,COc1ccc(N2CC(C(=O)NCCC3=CCCCC3)CC2=O)c(OC)c1 (stereo not drawn),-4.67
10,CCOc1ccc2nc(NC(=O)CN3CCN(C)CC3)sc2c1,-15.7
11,O=C(OCC(=O)N(CCc1ccccc1)Cc1ccccc1)c1cc(S(=O)(=O)N2CCOCC2)ccc1F,-10.8
12,O=C(O)C1OC(C(=O)O)C2C1C(F)(F)C2(F)F (stereo not drawn),14.3
13,CCOc1ccc(CNC(=O)CCS(=O)(=O)Cc2cccc(Cl)c2)cc1OC,-12.1
14,Clc1ccc(SCCOCCN2CCCCC2)cc1.O=C(O)C(=O)O,-82
15,COc1ccc(N2CC(C(=O)Nc3ccc4c(c3)OCCO4)CC2=O)cc1 (stereo not drawn),4.94
16,Cn1cccc1CC(=O)NNC(=O)Nc1cccc(Cl)c1,18.9
17,Cc1cccc(C(=S)N2CCOCC2)n1,5.42
18,Cc1ccc2c(C(=O)CN3CCCCC3)c(C)[nH]c2c1,-11.1
19,COc1ccc(-c2ccc(=O)n(Cc3ccc([N+](=O)[O-])cc3)n2)cc1,-75
20,Cc1ccc(N2CC(C(=O)OCc3nc(N)nc(Nc4ccccc4C)n3)CC2=O)cc1 (stereo not drawn),-32.8
21,Cc1ccc(S(=O)(=O)NCCC2(C(C)C)CCOC(C)(C)C2)cc1 (stereo not drawn),-17.9
22,Cl.O=C(c1ccco1)N(CCCN1CCOCC1)c1nc(-c2ccc(Cl)cc2)cs1,-13.4
23,COc1cccc(Nc2cc(N3CCOCC3)c3nonc3c2[N+](=O)[O-])c1,-8.87
24,COc1cccc(-c2cn(C[C@H]3CC[C@@H]([C@@H]4CC[C@H](Cn5cc(-c6cccc(OC)c6)nn5)O4)O3)nn2)c1,-72.7
25,CSc1ncc(Cl)c(C(=O)Nc2cc(C)ccc2C)n1,16.1
26,CCOc1cc(C2Nc3ccccc3C(=O)N2c2ccccc2)c(Br)cc1OCC(=O)O (stereo not drawn),-53.8
27,CC1CCN(CCCCOc2ccc([N+](=O)[O-])cc2)CC1,-74.7
